This is an account of results in PubChem BioAssay (Tox21).

The target of experiment [1] is Progesterone receptor (Homo sapiens) (UniProt P06401). The experiment is described as follows: qHTS assay to identify small molecule agonists of the progesterone receptor (PR) signaling pathway (AID 1346784; calls by dose curve; note: nearly all actives have a fitted effect of over 30% in size). The essentials: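 PR-UAS-bla HEK 293T cells carrying a UAS-driven beta-lactamase reporter were seeded in medium with 2% charcoal-stripped FBS, preincubated 6 hr at 37C, then exposed to compounds in DMSO for 16 hr; agonism was read by LiveBLAzer B/G FRET fluorescence.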
Sequence of Progesterone receptor (Homo sapiens) (P06401 whole entry, looked up): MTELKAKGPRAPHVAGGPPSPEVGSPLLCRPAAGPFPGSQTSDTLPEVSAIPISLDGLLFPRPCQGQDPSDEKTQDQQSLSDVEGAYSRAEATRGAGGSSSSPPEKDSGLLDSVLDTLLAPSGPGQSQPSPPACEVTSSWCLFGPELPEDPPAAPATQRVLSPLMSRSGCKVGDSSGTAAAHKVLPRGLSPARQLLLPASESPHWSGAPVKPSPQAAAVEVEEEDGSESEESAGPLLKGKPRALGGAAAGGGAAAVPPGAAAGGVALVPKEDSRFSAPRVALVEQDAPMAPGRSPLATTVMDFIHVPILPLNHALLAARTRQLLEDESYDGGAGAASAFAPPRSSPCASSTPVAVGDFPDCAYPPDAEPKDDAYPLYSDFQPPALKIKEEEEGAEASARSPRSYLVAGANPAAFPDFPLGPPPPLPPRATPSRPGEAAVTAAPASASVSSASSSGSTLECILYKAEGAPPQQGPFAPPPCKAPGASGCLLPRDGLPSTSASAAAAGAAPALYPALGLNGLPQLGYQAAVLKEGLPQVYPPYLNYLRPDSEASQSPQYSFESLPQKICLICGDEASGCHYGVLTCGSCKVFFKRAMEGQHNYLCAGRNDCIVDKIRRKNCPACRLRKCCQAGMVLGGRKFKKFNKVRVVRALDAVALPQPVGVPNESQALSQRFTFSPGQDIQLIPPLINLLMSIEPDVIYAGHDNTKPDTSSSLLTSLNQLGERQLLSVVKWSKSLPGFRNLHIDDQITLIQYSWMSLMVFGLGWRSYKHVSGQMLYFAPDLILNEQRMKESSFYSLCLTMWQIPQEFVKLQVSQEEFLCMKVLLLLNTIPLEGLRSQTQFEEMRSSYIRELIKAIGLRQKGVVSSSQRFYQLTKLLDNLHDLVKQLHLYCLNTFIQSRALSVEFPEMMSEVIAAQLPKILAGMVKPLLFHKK
On the technique in general: In qHTS, concentration-response curves come from the screen itself.

For experiment [2] the target is unchanged. The experiment is described as follows: qHTS assay to identify small molecule antagonists of the progesterone receptor (PR) signaling pathway (AID 1346795; active = well fitted inhibition curve with a large enough effect in the signal ratio in the repeat runs, not every such curve was filed as active; the % refers to the signal ratio; note: potency is the fitted concentration of half-maximal effect). An outline of the steps: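 PR-UAS-bla HEK293T cells carrying a UAS-driven beta-lactamase reporter were plated in medium with 2% charcoal-stripped FBS and rested 6 hr at 37C. Compounds were added with 1 nM R5020 (final) for 16 hr, then FRET substrate loaded 2 hr at room temperature.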

Experiment [3] is described as follows: qHTS assay to identify small molecule antagonists of the progesterone receptor (PR) signaling pathway - cell viability counter screen (AID 1346798). Note: nearly all actives have a fitted effect of over 50% in size. Note: potency is the fitted concentration of half-maximal effect. An outline of the steps: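 PR-UAS-bla HEK293T cells in medium with 2% charcoal-stripped FBS were treated with compounds plus R5020 for 16 hr at 37C. Cell viability was then read by CellTiter-Glo luminescence after 30 min at room temperature in the same wells.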

Experiment [4] can be described thus: qHTS assay to identify small molecule agonists of the progesterone receptor (PR) signaling pathway - cell viability counter screen (AID 1346799; calls by dose curve; note: nearly all actives have a fitted effect of over 45% in size; note: potency is the fitted concentration of half-maximal effect). The essentials:
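PR-UAS-bla HEK293T cells, 3,000 per well in medium with 2% charcoal-stripped FBS, were preincubated 6 hr at 37C, then exposed to compounds for 16 hr; viability was read as CellTiter-Glo luminescence after 30 min at room temperature.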

Experiment [5] in a line: qHTS assay to identify small molecule antagonists of the TGF-beta/Smad signaling pathway - cell viability counter screen (AID 1346824). Note: nearly all actives have a fitted effect of over 50% in size. Note: potency is the fitted concentration of half-maximal effect. The essentials:
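Cytotoxicity counter-screen run in the same wells as the beta-lactamase Smad reporter read: CellTiter-Glo luminescence after 30 min at room temperature. HEK 293T SBE-bla cells had 5 hr compound exposure at 37 C with TGF-beta1 (0.25 ng/mL stock).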

The nature of experiment [6]: qHTS assay to identify small molecule agonists of the TGF-beta/Smad signaling pathway - cell viability counter screen (AID 1346829). Note: nearly all actives have a fitted effect of over 45% in size. Note: potency is the fitted concentration of half-maximal effect. The essentials: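 In parallel with the Smad reporter read, viability of HEK 293T cells stably carrying SBE-bla is quantified by ATP luminescence following 5 hr compound treatment.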
Experiment [7] deals with Thyrotropin-releasing hormone receptor (Homo sapiens) (UniProt P34981). Put plainly: qHTS assay to identify small molecule antagonists of the thyrotropin-releasing hormone receptor (TRHR) signaling pathway (AID 1346877; active = well fitted inhibition curve with a large enough effect in the repeat runs, not every such curve was filed as active; note: potency is the fitted concentration of half-maximal effect). An outline of the steps: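 Antagonism is measured as suppression of the calcium response to 1 nM TRH in TRHR-HEK293 cells that have been dye-loaded for 2 h at 37 °C after overnight plating. Each compound is tested at 15 concentrations in triplicate.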
Sequence of Thyrotropin-releasing hormone receptor (Homo sapiens) (P34981 whole entry, looked up): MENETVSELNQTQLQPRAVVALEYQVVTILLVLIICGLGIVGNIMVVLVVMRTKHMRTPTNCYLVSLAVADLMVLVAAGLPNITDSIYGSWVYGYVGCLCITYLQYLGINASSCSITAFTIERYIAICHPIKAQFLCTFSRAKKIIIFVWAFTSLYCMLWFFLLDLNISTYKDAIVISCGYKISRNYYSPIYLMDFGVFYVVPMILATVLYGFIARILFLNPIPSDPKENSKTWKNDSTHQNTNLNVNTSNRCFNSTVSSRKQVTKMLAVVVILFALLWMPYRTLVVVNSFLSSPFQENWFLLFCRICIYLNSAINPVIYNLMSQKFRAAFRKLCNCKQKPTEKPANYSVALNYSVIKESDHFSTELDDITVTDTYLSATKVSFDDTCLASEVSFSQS

Experiment [8] is described as follows: Human pregnane X receptor (PXR) small molecule agonists, qHTS cell viability counter screen (AID 1346977). Note: nearly all actives have a fitted effect of over 50% in size. Note: potency is the fitted concentration of half-maximal effect. An outline of the steps:
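PXR-Luc HepG2 cells in medium with 5% charcoal-stripped FBS were pre-incubated 5hr, then exposed to compounds for 24hr at 37C. Viability was read in the same wells by CellTiter-Fluor fluorescence, reagent added after 23hr with a 1hr incubation.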

Experiment [9] is described as follows: Caspase-3/7 induction in HepG2 cells by small molecules, qHTS assay (AID 1346978). Note: nearly all actives have a fitted effect of over 15% in size. Note: potency is the fitted concentration of half-maximal effect. An outline of the steps: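 Caspase-3/7 induction was measured by Caspase-Glo 3/7 luminescence (30 min, room temperature) after a 17 hr compound exposure of wild-type HepG2 cells seeded at 2,000 per well and pre-incubated 5 hr.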
Experiment [10] is described as follows: Caspase-3/7 induction in CHO-K1 cells by small molecules, qHTS cell viability counter screen (AID 1346979). Note: nearly all actives have a fitted effect of over 35% in size. Note: potency is the fitted concentration of half-maximal effect. An outline of the steps: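 Wild-type CHO-K1 cells were seeded at 1,500 per well, rested 5hr at 37 C, then exposed to compounds in DMSO. After 16hr, CellTiter-Fluor reagent was added and fluorescence read 1hr later as the viability measure.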
A short description of experiment [11]: Caspase-3/7 induction in CHO-K1 cells by small molecules, qHTS assay (AID 1346980). Note: nearly all actives have a fitted effect of over 15% in size. Note: potency is the fitted concentration of half-maximal effect. The essentials:
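Luminescent Caspase-Glo 3/7 read (30min, room temperature) quantified apoptosis induction. Cells were wild-type CHO-K1, treated with compound for 17hr at 37 C and 5% CO2.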

Experiment [12] in a line: Caspase-3/7 induction in HepG2 cells by small molecules, qHTS cell viability counter screen (AID 1346981). Note: nearly all actives have a fitted effect of over 30% in size. Note: potency is the fitted concentration of half-maximal effect. An outline of the steps: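 Cell viability is measured as a cytotoxicity counter screen alongside the Caspase-Glo 3/7 readout in identical wells. Wild-type HepG2 cells are treated with test compounds for 16 hr at 37 C before CellTiter-Fluor addition and a 1-hr incubation.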

The target in experiment [13] is Nuclear receptor subfamily 1 group I member 2 (Homo sapiens) (UniProt O75469). The experiment is described as follows: Human pregnane X receptor (PXR) small molecule agonists, qHTS assay (AID 1346982). Note: nearly all actives have a fitted effect of over 35% in size. Note: potency is the fitted concentration of half-maximal effect. The essentials:
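Cells: HepG2 stably carrying PXR-Luc. Medium held 5% charcoal-stripped FBS. Compounds in DMSO added after 5 hr plating, incubated 24 hr, then luminescence quantified with ONE-Glo.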

In experiment [14] the target is Cytochrome P450 2D6 (Homo sapiens) (UniProt P10635). Put plainly: Cytochrome P450 Family 2 Subfamily D Member 6 (CYP2D6) small molecule antagonists: luciferase reporter qHTS assay (AID 1671196). Note: nearly all actives have a fitted effect of over 50% in size. Note: potency is the fitted concentration of half-maximal effect. The essentials:
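Enzyme and proluciferin substrate were first combined with test chemical for 10 min at room temperature. Adding NADPH regeneration solution started a 1 h reaction, stopped with luciferin detection reagent and read by luminescence 20 min later.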

For experiment [15], the target named is Cytochrome P450 2C19 (Homo sapiens) (UniProt P33261). Put plainly: Cytochrome P450 Family 2 Subfamily C Member 19 (CYP2C19) small molecule antagonists: luciferase reporter qHTS assay (AID 1671197). Note: nearly all actives have a fitted effect of over 65% in size. Note: potency is the fitted concentration of half-maximal effect. The essentials: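 Compounds were tested on CYP2C19 activity via proluciferin conversion to luciferin. The 37C, 1 h reaction followed NADPH addition; detection reagent stopped it.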
Sequence of Cytochrome P450 2C19 (Homo sapiens) (P33261 whole entry, looked up): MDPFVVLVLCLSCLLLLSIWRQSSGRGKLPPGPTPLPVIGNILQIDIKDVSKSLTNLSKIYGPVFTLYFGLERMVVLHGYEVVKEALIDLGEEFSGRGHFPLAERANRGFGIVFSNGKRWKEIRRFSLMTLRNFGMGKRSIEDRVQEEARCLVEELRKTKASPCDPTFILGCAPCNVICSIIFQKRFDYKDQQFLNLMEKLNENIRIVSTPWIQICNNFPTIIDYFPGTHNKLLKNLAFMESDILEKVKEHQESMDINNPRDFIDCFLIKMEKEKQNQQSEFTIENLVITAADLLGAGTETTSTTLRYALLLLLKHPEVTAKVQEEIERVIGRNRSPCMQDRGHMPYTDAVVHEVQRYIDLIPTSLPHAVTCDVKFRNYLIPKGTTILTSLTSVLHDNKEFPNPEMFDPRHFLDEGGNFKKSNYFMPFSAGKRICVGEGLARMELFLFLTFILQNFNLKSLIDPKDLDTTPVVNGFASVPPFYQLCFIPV

A short description of experiment [16]: qHTS assay to identify small molecule agonists of the TGF-beta/Smad signaling pathway (AID 1346859; active = well fitted activation curve with a large enough effect in the signal ratio in the repeat runs, not every such curve was filed as active; the % refers to the signal ratio; note: series mostly up to about 77 µM). The essentials: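 HEK 293T cells stably carrying a beta-lactamase reporter driven by the Smad binding element were seeded overnight, exposed to DMSO-dissolved compounds for 5 hr at 37 C, 5% CO2, then loaded with FRET substrate for 2 hr at room temperature.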

In experiment [17] the target is Thyrotropin-releasing hormone receptor (Homo sapiens) (UniProt P34981). The experiment is described as follows: qHTS assay to identify small molecule agonists of the thyrotropin-releasing hormone receptor (TRHR) signaling pathway (AID 1346891; calls by dose curve; note: series mostly up to about 58 µM). An outline of the steps: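 TRHR-expressing HEK293 cells were plated 18 h at 37 °C/5% CO2, loaded with calcium dye 2 h at 37 °C, then given compound in DMSO; fluorescence was read kinetically for 3 min at 1 s intervals.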

Experiment [18] has as its target Nuclear receptor subfamily 1 group I member 2 (Rattus norvegicus) (UniProt Q9R1A7). Put plainly: Rat pregnane X receptor (rPXR) activation by small molecules, qHTS assay (AID 1346983). Note: nearly all actives have a fitted effect of over 20% in size. Conditions: rPXR luciferase reporter cells, One-Glo luminescence, 24 h; max activation: stronger effect = higher value. An outline of the steps: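 Luminescent readout (One-Glo luciferase, 30 min room temperature) followed 24 hr compound treatment at 37 C of rPXR cells plated 2,000 per well and preincubated 5hr; qHTS format with compounds delivered in DMSO.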

Experiment [19] deals with Nuclear receptor subfamily 1 group I member 2 (Homo sapiens) (UniProt O75469). Put plainly: CYP3A4 induction through human pregnane X receptor (PXR) by small molecules, qHTS assay (AID 1346984). Note: nearly all actives have a fitted effect of over 40% in size. An outline of the steps:
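Quantitative HTS in DPX-2 cells, i.e. HepG2 transfected with PXR response element and CYP3A4-promoter luciferase. Compounds in DMSO incubated 24hr at 37C; then P450-Glo CYP3A4 substrate, 3uM final, 3hr; One-Glo luminescence.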

Experiment [20] has the same target. Put plainly: Human pregnane X receptor (PXR) activation by small molecules, qHTS assay (AID 1346985). Note: nearly all actives have a fitted effect of over 40% in size. The essentials:
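DPX-2 cells (HepG2 co-transfected with a PXR response element and a CYP3A4-promoter luciferase construct) were seeded at 2,000 per well, rested 5 hr at 37C, then exposed to DMSO-dissolved compounds for 24 hr. Activation was read as luciferase luminescence.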

Where “and” joins values, the source holds several entries; their conditions need not be identical. Identical values can stand only once. A number with no mark means an inactive call. Records with an inconclusive call do not appear. Calls of active or inactive are those of the source. Unless noted, calls come from the whole dose curve; as a rule, active = well fitted curve in the direction sought with a large enough effect in the repeat runs; inconclusive = weak or mixed curves; inactive = no such curve, though single readings can be large; an effect the other way counts as inactive or inconclusive.
% is set by controls: 0 for no effect and ±100 for the full control effect.

Sequence of Cytochrome P450 2D6 (Homo sapiens) (P10635 whole entry, looked up): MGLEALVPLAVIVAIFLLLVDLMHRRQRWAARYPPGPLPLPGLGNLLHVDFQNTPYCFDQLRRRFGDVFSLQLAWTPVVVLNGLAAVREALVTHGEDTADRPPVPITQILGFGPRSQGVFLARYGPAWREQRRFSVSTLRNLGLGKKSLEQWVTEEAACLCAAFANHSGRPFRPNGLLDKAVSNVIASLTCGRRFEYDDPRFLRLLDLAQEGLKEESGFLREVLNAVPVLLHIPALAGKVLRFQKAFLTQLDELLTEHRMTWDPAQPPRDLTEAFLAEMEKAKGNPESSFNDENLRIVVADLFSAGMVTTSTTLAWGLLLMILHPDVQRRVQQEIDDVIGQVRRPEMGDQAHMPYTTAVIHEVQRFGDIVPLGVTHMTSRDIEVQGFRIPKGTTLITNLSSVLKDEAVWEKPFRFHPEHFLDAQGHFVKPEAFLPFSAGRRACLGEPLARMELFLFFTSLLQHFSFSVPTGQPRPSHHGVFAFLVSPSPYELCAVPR
Sequence of Nuclear receptor subfamily 1 group I member 2 (Homo sapiens) (O75469 whole entry, looked up): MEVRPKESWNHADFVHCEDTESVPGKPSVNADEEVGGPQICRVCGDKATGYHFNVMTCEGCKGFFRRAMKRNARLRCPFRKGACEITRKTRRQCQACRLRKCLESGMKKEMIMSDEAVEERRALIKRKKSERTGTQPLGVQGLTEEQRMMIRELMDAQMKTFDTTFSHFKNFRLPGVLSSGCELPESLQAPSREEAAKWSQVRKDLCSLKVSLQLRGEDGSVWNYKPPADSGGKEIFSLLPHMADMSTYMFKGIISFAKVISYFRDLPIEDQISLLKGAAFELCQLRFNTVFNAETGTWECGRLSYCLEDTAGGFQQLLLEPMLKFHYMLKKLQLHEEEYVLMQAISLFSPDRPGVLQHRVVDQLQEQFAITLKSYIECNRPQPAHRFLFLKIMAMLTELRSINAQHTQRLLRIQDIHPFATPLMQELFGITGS
Sequence of Nuclear receptor subfamily 1 group I member 2 (Rattus norvegicus) (Q9R1A7 whole entry, looked up): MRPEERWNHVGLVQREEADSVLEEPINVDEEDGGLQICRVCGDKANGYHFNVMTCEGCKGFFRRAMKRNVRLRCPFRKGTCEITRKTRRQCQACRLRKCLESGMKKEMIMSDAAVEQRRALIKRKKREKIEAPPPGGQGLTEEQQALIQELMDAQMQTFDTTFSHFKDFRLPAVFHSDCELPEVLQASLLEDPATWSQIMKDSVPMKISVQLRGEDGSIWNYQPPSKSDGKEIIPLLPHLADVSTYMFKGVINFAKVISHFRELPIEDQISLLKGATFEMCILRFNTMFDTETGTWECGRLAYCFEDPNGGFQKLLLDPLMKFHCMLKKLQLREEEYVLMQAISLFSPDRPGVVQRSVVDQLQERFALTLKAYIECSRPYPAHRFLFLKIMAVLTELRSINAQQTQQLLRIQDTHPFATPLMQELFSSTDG

For `CCN=c1cc2oc3cc(NCC)c(C)cc3c(-c3ccccc3C(=O)OCC)c-2cc1C`, the result in experiment [1] was inactive. In addition, the Potency is 48.4 µM (active) and 54.5 µM (active) in [2]; 61.1 µM (active) in experiment [3]; 48.4 µM (active) in experiment [4]; 48.8 µM (active) and 49 µM (active) in experiment [5]; 48.8 µM (active) and 49 µM (active) in experiment [6]; 8.47 µM (active) and 10.7 µM (active) in experiment [7]. Further, the Potency is 2.51 µM (active) and 1.54 µM (active) in experiment [8]; 27.3 µM (active) in experiment [9]; 965 nM (active) and 611 nM (active) in experiment [10]; 43.1 µM (active) and 48.6 µM (active) in [11]; 2.72 µM (active) and 7.7 µM (active) in [12]; 2.42 µM (active) and 1.72 µM (active) in experiment [13]. For the same molecule, the Potency in experiment [14] was 17.8 µM (active) and 20 µM (active); in experiment [15], 7.94 µM (active) and 10 µM (active).

With `CCCCCCCCCCCCCc1ccccc1`, in experiment [1], the result was inactive. For the same molecule, the Potency entry in [2], in experiment [3], in experiment [4], in [5], in experiment [6] and in experiment [16] was “inactive” throughout. Also, the Potency entry in experiment [8], in experiment [9], in experiment [10], in experiment [11], in experiment [13] and in [14] was “inactive” throughout. The Potency result in experiment [15] is “inactive”.

With `Oc1cc2ccccc2cc1O`, the molecule was called inactive in experiment [1]. Also, the Potency entry in experiment [2], in experiment [3], in experiment [4], in experiment [5], in experiment [6] and in experiment [8] was “inactive” each time. The Potency entry in [9], in experiment [10], in experiment [11], in experiment [12] and in experiment [13] was “inactive” throughout. Further, the Potency in experiment [15] was 39.9 µM (active).

As to `CC(=O)OC1CCCCC1`, the molecule was classed as inactive in experiment [1]. Further, the Potency entry in experiment [2], in [3], in experiment [4], in [6], in experiment [16] and in experiment [7] was “inactive” throughout. Besides, the Potency entry in [17], in experiment [8], in experiment [9], in [10], in experiment [12] and in [13] was “inactive” throughout. Moreover, the Potency result in experiment [14] and in [15] was “inactive” each time.

Regarding `CCCCN(CCCC)CCC(O)c1cc2c(Cl)cc(Cl)cc2c2cc(C(F)(F)F)ccc12` (stereo not drawn), in experiment [1], the result was inactive. In addition, the Potency entry in [2], in experiment [3], in experiment [4], in [6], in experiment [16] and in experiment [9] was “inactive” throughout. Moreover, the Potency result in [11], in experiment [12], in experiment [19], in [20] and in [15] was “inactive” each time. Moreover, the Potency in [8] is 26.6 µM (active); in [10] it was 26.6 µM (active); in experiment [13], 21.1 µM (active); in experiment [14], 1.55 µM (active). Besides, in [18], the max activation was -2.62%.

Regarding `CC1CCCCC1`, the outcome in experiment [1] was inactive. For the same molecule, the Potency result in experiment [2], in experiment [3], in [4], in [5], in experiment [6] and in experiment [16] was “inactive” each time. The Potency result in [8], in experiment [9], in [10], in experiment [11], in [13] and in experiment [14] was “inactive” in each case. Moreover, the Potency entry in [15] was “inactive”.
